Experimental data taken from PubChem BioAssay (Tox21).
Values joined by “and” are separate entries in the source; they are usually repeats but may differ in a detail not shown here. Identical values can stand only once. Inconclusive results are not listed. Entries that show only a call come without a potency. Some compounds were tested as several samples or in several runs, with calls that do not always agree. Active and inactive are the calls of the source. Unless noted, the call rests on the fitted dose curve; in most records, active means well fitted curve in the direction sought with a large enough effect in the repeat runs; inconclusive means weak or mixed curves; inactive means no such curve, though single readings can be large; an effect the other way counts as inactive or inconclusive.

Legend:
[1] = A CellTox Green Cytotoxicity Assay to monitor cytotoxicity in HepG2 cells - 32 hour (AID 1224883); further: nearly all actives have a fitted effect of over 50% in size; further: potency means the concentration at half of the fitted maximal effect
In short: (§1)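 Measurements at 0, 8, 16, 24, 32 and 40 h of treatment captured CellTox Green fluorescence in HepG2 cells that had been co-plated with reagent and preincubated 5 h at 37 C/5% CO2.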

[2] = A CellTox Green Cytotoxicity Assay to monitor cytotoxicity in HEK293 cells - 8 hour (AID 1224884); further: nearly all actives have a fitted effect of over 35% in size
In short: (§2)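 Tox21 screen in HEK293: membrane-impermeant cyanine dye fluoresces on binding dead-cell DNA; compound pinned 5 h post-seeding, plates held at 37 C, signal read repeatedly through 40 h.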

[3] = qHTS RealTime-Glo MT Cell Viability Assay in HepG2 cells - 16 hour (AID 1224885); further: nearly all actives have a fitted effect of over 50% in size; further: potency means the concentration at half of the fitted maximal effect
In short: (§3)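 HepG2 cells (600/well) were dispensed with RealTime-Glo reagents, incubated 5 h at 37 °C, then treated with compounds in DMSO for up to 40 h. Nonlytic NanoLuc luminescence reflecting viable cells was read at each stated time point.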

[4] = qHTS RealTime-Glo MT Cell Viability Assay in HEK293 cells - 24 hour (AID 1224886); further: nearly all actives have a fitted effect of over 50% in size; further: potency means the concentration at half of the fitted maximal effect
In short: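 HEK293 cells seeded with NanoLuc/prosubstrate reagent, rested 5 h at 37 C, then dosed and kept at 37 C up to 40 h. Nonlytic real-time luminescence from viable cells read at 0, 8, 16, 24, 32 and 40 h.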

[5] = qHTS RealTime-Glo MT Cell Viability Assay in HEK293 cells - 8 hour (AID 1224887); further: nearly all actives have a fitted effect of over 50% in size; further: potency means the concentration at half of the fitted maximal effect
In short: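 HEK293 + NanoLuc + prosubstrate, 600 cells/well; 5 h, 37 C/5% CO2; compound 23 nL in DMSO by pintool; 37 C; luminescence read at 0, 8, 16, 24, 32 and 40 h time points.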

[6] = A CellTox Green Cytotoxicity Assay to monitor cytotoxicity in HEK293 cells - 16 hour (AID 1224888); further: nearly all actives have a fitted effect of over 35% in size
In short: as §2

[7] = A CellTox Green Cytotoxicity Assay to monitor cytotoxicity in HepG2 cells - 8 hour (AID 1224890); further: nearly all actives have a fitted effect of over 45% in size; further: potency means the concentration at half of the fitted maximal effect
In short: as §1

[8] = target: Estrogen receptor (Homo sapiens) (UniProt P03372); assay: qHTS assay to identify small molecule antagonists of the estrogen receptor alpha (ER-alpha) signaling pathway using the BG1 cell line in the presence of 0.1 nM 17-beta-estradiol (AID 1259244); further: nearly all actives have a fitted effect of over 50% in size; further: potency means the concentration at half of the fitted maximal effect
Estrogen receptor (Homo sapiens), sequence (P03372 whole entry, looked up): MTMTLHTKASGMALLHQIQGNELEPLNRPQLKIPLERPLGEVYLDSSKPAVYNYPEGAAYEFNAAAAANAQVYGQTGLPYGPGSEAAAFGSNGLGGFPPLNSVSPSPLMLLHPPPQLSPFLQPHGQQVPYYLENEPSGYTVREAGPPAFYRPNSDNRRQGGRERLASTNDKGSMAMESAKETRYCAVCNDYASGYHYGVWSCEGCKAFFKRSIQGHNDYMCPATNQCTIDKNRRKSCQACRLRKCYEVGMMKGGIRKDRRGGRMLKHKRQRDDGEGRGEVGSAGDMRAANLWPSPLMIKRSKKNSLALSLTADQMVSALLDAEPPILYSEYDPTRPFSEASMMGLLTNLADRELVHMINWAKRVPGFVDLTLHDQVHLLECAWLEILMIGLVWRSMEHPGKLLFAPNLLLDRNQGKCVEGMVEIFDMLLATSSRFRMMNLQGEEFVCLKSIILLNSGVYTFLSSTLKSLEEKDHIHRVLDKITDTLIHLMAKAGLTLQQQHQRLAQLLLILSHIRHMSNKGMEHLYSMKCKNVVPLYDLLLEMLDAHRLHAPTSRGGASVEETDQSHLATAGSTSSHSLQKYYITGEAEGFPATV
In short: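 Compounds were tested against 0.1 nM (final) 17beta-estradiol in VM7Luc4E2 cells, which express full-length ER-alpha and an ERE-luciferase reporter; luminescence was recorded following 22 h exposure.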

[9] = qHTS assay to identify small molecule HDAC inhibitors (AID 1259364);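 further: wild-type HCT-116 cells with endogenous class I/II HDAC activity; top concentration of the series differs between compounds; nearly all actives have a fitted effect of over 45% in size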
In short: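 Screening used wild-type human colon HCT-116 cells incubated overnight, dosed with compounds for 2 hours, and assayed with a homogeneous luminogenic HDAC I/II reagent for 30 minutes at room temperature.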

[10] = qHTS assay to identify small molecule HDAC inhibitors - cell viability counter screen (AID 1259365)
In short: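 HCT-116 wild-type, overnight attachment; 2hr drug exposure, 37C; CellTiter-Glo luminescent ATP readout after 30min RT.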

[11] = qHTS assay to identify small molecule antagonists of the sonic hedgehog signaling (Shh) pathway - cell viability counter screen (AID 1259367); further: nearly all actives have a fitted effect of over 55% in size; further: potency means the concentration at half of the fitted maximal effect
In short: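 Conditioned medium drove Shh signaling in 3T3 Gli1-Luc cells exposed to compounds at 37C and 5% CO2. Viability was determined from CellTiter-Fluor fluorescence, with reagent incubated 1 hr after 23 hr of treatment.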

[12] = qHTS assay to identify small molecule agonists of the sonic hedgehog signaling (Shh) pathway (AID 1259368; calls by dose curve;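 further: NIH/3T3-derived 3T3Gli1-Luc cells carrying a stable Gli1-driven firefly luciferase reporter; series mostly up to about 92 µM; nearly all actives have a fitted effect of over 15% in size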)
In short: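 Hedgehog pathway agonism scored by increased firefly luciferase luminescence in 3T3Gli1-Luc cells treated 24 hr at 37 C; detection used a 30 min room-temperature reagent incubation.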

[13] = qHTS assay to identify small molecule antagonists of the sonic hedgehog signaling (Shh) pathway (AID 1259369; calls by dose curve; further: nearly all actives have a fitted effect of over 45% in size; further: potency means the concentration at half of the fitted maximal effect)
In short: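 NIH/3T3 stable Gli1-Luc clone, 2,000 cells/well, 4hr settle; cpd + conditioned medium 24hr; Luc reagent 30min RT; luminescence.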

[14] = qHTS assay to identify small molecule antagonists of the androgen receptor (AR) signaling pathway using the MDA cell line in the presence of 0.5 nM R1881 - cell viability counter screen (AID 1259242); further: nearly all actives have a fitted effect of over 45% in size
In short: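 Concentration-response screen of compounds for toxicity in MDA-kb2 reporter cells: 16 hr at 37C with 0.5 nM R1881, endpoint live-cell protease fluorescence measured in the reporter wells.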

[15] = target: Androgen receptor (Homo sapiens) (UniProt P10275); assay: qHTS assay to identify small molecule antagonists of the androgen receptor (AR) signaling pathway using the MDA cell line in the presence of 0.5 nM R1881 (AID 1259243); further: nearly all actives have a fitted effect of over 50% in size; further: potency means the concentration at half of the fitted maximal effect
Androgen receptor (Homo sapiens), sequence (P10275 whole entry, looked up): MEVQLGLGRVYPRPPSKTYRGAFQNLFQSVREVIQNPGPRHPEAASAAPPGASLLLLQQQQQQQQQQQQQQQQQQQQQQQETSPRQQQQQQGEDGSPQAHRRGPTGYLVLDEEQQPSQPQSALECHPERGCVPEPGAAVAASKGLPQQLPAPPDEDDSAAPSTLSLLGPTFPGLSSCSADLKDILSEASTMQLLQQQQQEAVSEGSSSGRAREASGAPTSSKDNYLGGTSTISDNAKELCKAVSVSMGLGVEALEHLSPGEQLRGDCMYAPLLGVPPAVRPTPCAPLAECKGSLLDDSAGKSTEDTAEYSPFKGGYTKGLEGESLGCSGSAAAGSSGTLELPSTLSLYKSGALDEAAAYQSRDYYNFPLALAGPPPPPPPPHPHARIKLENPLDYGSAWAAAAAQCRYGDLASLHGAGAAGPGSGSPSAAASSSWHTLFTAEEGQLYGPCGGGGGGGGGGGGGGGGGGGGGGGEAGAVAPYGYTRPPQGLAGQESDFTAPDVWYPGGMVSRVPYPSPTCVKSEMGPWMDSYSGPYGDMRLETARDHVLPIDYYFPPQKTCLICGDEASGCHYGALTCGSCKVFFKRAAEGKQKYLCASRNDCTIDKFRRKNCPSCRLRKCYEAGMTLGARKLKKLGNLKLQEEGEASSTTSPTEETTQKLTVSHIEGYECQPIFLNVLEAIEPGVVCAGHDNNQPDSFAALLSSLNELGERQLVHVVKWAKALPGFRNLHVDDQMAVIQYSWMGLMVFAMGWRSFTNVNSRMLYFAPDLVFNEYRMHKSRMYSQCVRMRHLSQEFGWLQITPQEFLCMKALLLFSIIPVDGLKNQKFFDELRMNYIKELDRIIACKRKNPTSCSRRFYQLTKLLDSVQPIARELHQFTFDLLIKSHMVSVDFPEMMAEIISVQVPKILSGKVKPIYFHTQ
In short: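 With R1881 held at 0.5 nM (final), compound effects on MMTV-luciferase expression in MDA-kb2 cells were scored by luminescence after a 16 hr, 37C incubation.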

[16] = qHTS assay to identify small molecule agonists of the sonic hedgehog signaling (Shh) pathway - cell viability counter screen (AID 1259366); further: nearly all actives have a fitted effect of over 50% in size; further: potency means the concentration at half of the fitted maximal effect
In short: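 Compounds in DMSO were pin-transferred onto 3T3 Gli1-Luc cells that had settled 4hr; plates then stood 24hr at 37C and 5% CO2. One hour before the end, CellTiter-Fluor was added and fluorescence recorded.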

[17] = target: Estrogen receptor beta (Homo sapiens) (UniProt Q92731); assay: qHTS assay to identify small molecule agonists of the estrogen receptor beta (ER-beta) signaling pathway (AID 1259377; active means well fitted activation curve with a large enough effect in the signal ratio in the repeat runs, not every such curve was filed as active; the % refers to the signal ratio)
Estrogen receptor beta (Homo sapiens), sequence (Q92731 whole entry, looked up): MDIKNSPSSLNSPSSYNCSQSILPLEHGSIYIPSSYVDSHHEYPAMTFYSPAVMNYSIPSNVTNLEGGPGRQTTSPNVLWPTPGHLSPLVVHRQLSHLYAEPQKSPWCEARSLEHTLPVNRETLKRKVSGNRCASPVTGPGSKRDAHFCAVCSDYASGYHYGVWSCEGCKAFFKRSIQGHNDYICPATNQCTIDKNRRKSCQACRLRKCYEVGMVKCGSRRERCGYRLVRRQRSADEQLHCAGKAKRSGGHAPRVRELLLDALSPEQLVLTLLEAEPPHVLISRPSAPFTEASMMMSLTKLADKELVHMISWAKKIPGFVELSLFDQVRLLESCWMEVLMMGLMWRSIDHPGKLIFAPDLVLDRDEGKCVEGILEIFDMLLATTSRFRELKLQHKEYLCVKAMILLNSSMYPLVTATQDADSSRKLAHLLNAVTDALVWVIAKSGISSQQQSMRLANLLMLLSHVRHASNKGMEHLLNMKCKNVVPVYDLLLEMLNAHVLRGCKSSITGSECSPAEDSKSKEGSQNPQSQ
In short: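 qHTS in ER-beta-UAS-bla HEK293T cells: 6 hr settling, then 16 hr compound at 37C, then LiveBLAzer substrate 2 h at RT before fluorescence reading.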

[18] = qHTS RealTime-Glo MT Cell Viability Assay in HepG2 cells - 0 hour (AID 1224889); further: nearly all actives have a fitted effect of over 50% in size
In short: as §3

[19] = qHTS assay to identify small molecule phospholipidosis (PLD) inducers (AID 1259344; active means well fitted curve in the direction sought with a large enough effect; an effect the other way counts as inactive or inconclusive)
In short: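 After 4 h attachment on collagen I, HepG2 cells were dosed with compound alongside LipidTOX Red, kept 24 h at 37 C, fixed, and imaged for lamellar phospholipid pits.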

[20] = qHTS assay to identify small molecule antagonists of the estrogen receptor alpha (ER-alpha) signaling pathway using the BG1 cell line in the presence of 0.1 nM 17-beta-estradiol - cell viability counter screen (AID 1259241); further: nearly all actives have a fitted effect of over 40% in size
In short: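 Following 5 days in phenol red-free medium with charcoal-stripped serum, VM7Luc4E2 cells received test compounds alongside 0.1 nM 17beta-estradiol (final) at 37C for 22 hr. Live cells were then quantified via protease-substrate fluorescence.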

Compound	Potency [1]	Potency [2]	Potency [3]	Potency [4]	Potency [5]	Potency [6]	Potency [7]	Potency [8]	Potency [9]	Potency [10]	Potency [11]	Potency [12]	Potency [13]	Potency [14]	Potency [15]	Potency [16]	Potency [17]	Potency [18]	Potency [19]	Potency [20]
Nc1ccc(Cc2ccc(N)c(Cl)c2)cc1Cl	inactive	inactive	inactive	26.6 µM (active)	29.9 µM (active)	inactive	inactive	59.1 µM (active)	inactive	inactive	52.7 µM (active)	inactive	21 µM (active)							
COP(=S)(OC)Oc1cc(Cl)c(Br)cc1Cl	inactive	inactive	inactive	inactive	inactive	inactive	inactive		inactive	inactive	inactive	inactive		inactive	54.5 µM (active)	inactive	inactive			
Clc1ccc(COC(Cn2ccnc2)c2ccc(Cl)cc2Cl)cc1 (centres undefined)	45.7 µM (active) and 54.7 µM (active) and 15.1 µM (active)	inactive	43.5 µM (active)	18.2 µM (active) and 21.8 µM (active)	20.4 µM (active) and 21.8 µM (active)		inactive and 54.7 µM (active)			inactive	45.3 µM (active) and 27.2 µM (active) and inactive	inactive	11.4 µM (active)	inactive		36 µM (active) and 27.2 µM (active)	inactive	inactive	inactive	
Cl/C=C\CCl	inactive	inactive	inactive	inactive	inactive	inactive	inactive		inactive	inactive	inactive	inactive	inactive	inactive		inactive		inactive		
COCC(=O)N(c1c(C)cccc1C)[C@H](C)C(=O)OC	inactive	inactive	inactive	inactive	inactive	inactive	inactive	inactive	inactive	inactive		inactive	inactive			inactive	inactive			inactive
COP(=O)(CCC(=O)NCO)OC	inactive	inactive	inactive	inactive	inactive	inactive	inactive	inactive	inactive	inactive		inactive	inactive	inactive	inactive	inactive				inactive
CC(C)(O)c1cnn2c(-c3ccc(F)c(-c4c(F)cccc4C#N)c3)cnc2n1	inactive	inactive	inactive	5.49 µM (active)	6.16 µM (active)	inactive	inactive		inactive	inactive		inactive	4.33 µM (active)	inactive						inactive
CCOP(=S)(OCC)SCCS(=O)(=O)CC	inactive	inactive	inactive	inactive	inactive	inactive	inactive	inactive	inactive	inactive		inactive		inactive			inactive			inactive
NC(=O)CCl	inactive	inactive	inactive	inactive	inactive	inactive	inactive	inactive	inactive	inactive		inactive		inactive	inactive		inactive			inactive
N#CCCSCCC#N	inactive	inactive	inactive	inactive	inactive	inactive	inactive	inactive	inactive		inactive	inactive	inactive	inactive	inactive	inactive				
CCOP(=S)(OCC)SCS(=O)(=O)C(C)(C)C	inactive	inactive	inactive	inactive	inactive	inactive	inactive		inactive			inactive		inactive			inactive			
N#CCc1ccc(Cl)cc1	inactive	inactive	inactive	inactive	inactive	inactive	inactive	inactive		inactive	inactive	inactive	inactive	inactive		inactive	inactive			inactive
Nc1ccc(Sc2ccc(N)cc2)cc1	4.36 µM (active)	inactive	inactive	inactive	inactive				inactive	inactive	inactive	inactive		inactive		inactive		inactive	inactive	inactive
c1ccc2cc3c(cc2c1)-c1cccc2cccc-3c12	inactive	inactive	inactive	inactive	inactive	inactive	inactive		inactive			inactive	inactive		3.02 µM (active)			inactive		
CN(C)CCc1c[nH]c2ccc(O)cc12	inactive	inactive	inactive	inactive	inactive	inactive	inactive		inactive	inactive	59.7 µM (active)	inactive	8.43 µM (active)	inactive			inactive		inactive	inactive
CCc1cc(C)cc(CC)c1-c1c(OC(=O)C(C)(C)C)n2n(c1=O)CCOCC2	inactive	inactive	inactive	inactive	inactive	inactive	inactive	inactive			15.4 µM (active)	inactive	inactive	inactive		27.3 µM (active)	inactive			
